Compound activity as filed in PubChem.
JMJD2A Tudor inh = inhibitors of human JMJD2A Tudor domain. 390,000 tested, 4.4% active. Potency, µM (series often up to 114 µM), most hits filed as inhibitors. AlphaScreen JMJD2A-Tudor / H3K4me3 peptide binding. O75164. AID 504339; also: nearly all actives have a fitted effect of over 50% in size
PLK1 PBD inh = inhibitors of human PLK1 polo-box domain binding. P53350. Plk1 PBD binding of FITC phosphopeptide, fluorescence polarization. Potency, µM, most hits filed as inhibitors. 360,000 tested, 2.8% active. AID 720504; also: series mostly up to about 57 µM; nearly all actives have a fitted effect of over 65% in size
Sfp inh = inhibitors of Bacillus subtilis Sfp phosphopantetheinyl transferase | Biochemical Sfp PPTase activity, qHTS | Potency, µM, most hits filed as inhibitors | 310,000 tested, 3.5% active | AID 1490;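 also: the enzyme is Sfp with the accession as filed and its product quenches rhodamine fluorescence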
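Compounds were incubated with enzyme (final 15 nM) for 15 min at room temperature before substrate addition started the reaction. Fluorescence at 525 nm excitation, 598 nm emission was recorded immediately and after 30 minutes.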
BAZ2B block = BAZ2B (human) inhibition; Q9UIF8; AlphaScreen BAZ2B-H3K14Ac peptide displacement; Potency, µM (series often up to 114 µM), hits mostly inhibitors; 360,000 tested, 4.4% active; also: nearly all actives have a fitted effect of over 60% in size
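Compounds, titrated to a top concentration of 110 uM, were incubated 30 min at room temperature with preformed BAZ2B/acetyl-K14 H3 peptide complex (50 nM each). Proximity signal was measured by AlphaScreen after 20 min with beads.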
G9a block = G9a (human) methyltransferase inhibition. Q96KQ7. G9a H3K9 monomethylation, AlphaScreen, 2 h. Potency, µM (top dose mostly 102 µM), most hits filed as inhibitors. 350,000 tested, 8.8% active. AID 504332; also: nearly all actives have a fitted effect of over 75% in size
Target sequence (Q96KQ7 913-1193 limits assumed): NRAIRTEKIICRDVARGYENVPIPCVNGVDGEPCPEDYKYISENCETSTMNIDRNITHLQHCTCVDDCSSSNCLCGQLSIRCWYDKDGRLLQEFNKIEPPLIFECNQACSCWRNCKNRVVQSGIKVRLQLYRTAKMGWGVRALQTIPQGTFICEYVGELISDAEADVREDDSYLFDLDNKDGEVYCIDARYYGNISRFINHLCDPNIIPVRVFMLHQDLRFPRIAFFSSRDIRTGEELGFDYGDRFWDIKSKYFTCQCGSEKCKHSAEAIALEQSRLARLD
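Signal arises when biotinylated H3K9 peptide, once monomethylated, bridges streptavidin donor and antibody-captured acceptor beads. Enzyme at 20 nM was preincubated 15 min with test compounds; peptide 500 nM and SAM 20 uM then reacted for 2 h.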
HP1b binding inh = inhibitors of HP1-beta chromodomain binding to methylated histone tails; AlphaScreen HP1-beta / biotin-H3K9me3 peptide binding; Potency, µM (doses to about 114 µM), actives largely listed as inhibitors; 390,000 tested, 0.56% active; also: nearly all actives have a fitted effect of over 70% in size
Target sequence (P83916 whole entry, looked up): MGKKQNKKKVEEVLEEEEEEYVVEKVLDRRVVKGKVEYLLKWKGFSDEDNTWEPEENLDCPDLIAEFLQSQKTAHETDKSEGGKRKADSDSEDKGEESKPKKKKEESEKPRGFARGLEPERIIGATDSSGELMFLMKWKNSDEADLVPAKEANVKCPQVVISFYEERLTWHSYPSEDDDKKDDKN
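Compound inhibition of the preformed complex between 50 nM HP1-beta and 50 nM biotinylated H3K9me3 peptide was read by AlphaScreen. Buffer was PBS pH 7.4 with 0.01% Tween-20. Incubations ran 30 min at room temperature, with 10 ug/mL donor/acceptor beads.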
Each line names hits and unclear results; the compound was inactive in the other large screens. Most compounds without a hit are left out; they make up all but 12% or so of the library. Calls follow the shape of the dose curve; as a rule, active = well fitted curve in the direction sought with a large enough effect; inconclusive = small, poorly fitted or top-dose-only effect, or another doubt; inactive = no such curve, though single readings can be large; an effect the other way counts as inactive or inconclusive.

OC(CNCC1(N2CCCCC2)CCCCC1)COc1ccc(Cl)cc1Cl (centres undefined)	JMJD2A Tudor inh 2.8µM, G9a block 50µM, HP1b binding inh inconclusive
Cn1c2cc([N+](=O)[O-])sc2c2cnn(Cc3ccccc3F)c(=O)c21	none (no result: JMJD2A Tudor inh, PLK1 PBD inh, Sfp inh, HP1b binding inh)
O=C(CNCc1ccc(Cl)cc1)N1CCc2ccccc2C1	JMJD2A Tudor inh 22µM, BAZ2B block inconclusive
CCN(CC(=O)Nc1c(F)cccc1F)C(=O)Cn1[nH]c(=O)c2ccccc2c1=O	none (no result: Sfp inh)
COc1ccccc1NC(=S)N1CCCc2ccccc21	none
O=C(CSc1nc(=O)[nH]c2c1CCCC2)NCc1ccccc1Cl	none (no result: PLK1 PBD inh, Sfp inh)
COc1ccc(OC)c(C(=O)NC(CC(N)=O)c2ccc(NCCOc3ccccc3)c([N+](=O)[O-])c2)c1 (centres undefined)	JMJD2A Tudor inh inconclusive, BAZ2B block inconclusive (no result: G9a block)
CC1CC=CC2C1C(=O)N(Cc1ccccc1)C2c1ccc(/C=C/c2ccccc2)cc1F (centres undefined)	none (no result: PLK1 PBD inh, BAZ2B block, G9a block)
CC(=O)N1c2ccc(S(=O)(=O)N3CCCCC3)cc2CC1C(=O)NCc1ccc(N(C)C)cc1 (centres undefined)	JMJD2A Tudor inh 28µM, PLK1 PBD inh 21µM, G9a block 40µM
CSc1ncccc1C(=O)OCC(=O)Nc1ccc2c(c1)CCC2	none (no result: Sfp inh)
Fc1ccc(CN2CCN(c3ncccn3)CC2)cc1	JMJD2A Tudor inh 10µM, BAZ2B block inconclusive, G9a block 10µM, HP1b binding inh inconclusive
COCCn1nnnc1CN1CCOCC1	G9a block 50µM
CCOc1cc(C2C(C(=O)c3ccco3)=C(O)C(=O)N2CC2CCCO2)ccc1O (centres undefined)	G9a block 44.7µM
CC(=O)Nc1c(C)ccc2nsnc12	none
Cc1ccc[n+](-c2[nH]c(=O)sc2/C=N/N=C(\[O-])c2cccnc2)c1	G9a block inconclusive
CCCN(CCC)CCCNC(=S)Nc1ccc2nc(N3CCN(C)CC3)cc(C)c2c1	G9a block 40µM
CCOc1ccc(N2C(=O)CS(=O)(=O)C23C(=O)N(Cc2cccc(Cl)c2)c2ccccc23)cc1 (centres undefined)	none (no result: PLK1 PBD inh, Sfp inh)
O=C(C1=C(O)C(=O)N(CCN2CCOCC2)C1c1ccc(Cl)cc1)c1cc2ccccc2o1 (centres undefined)	none
CCC1Nc2ncnc(N3CCN(c4ccccc4)CC3)c2N(Cc2ccc(Br)cc2)C1=O (centres undefined)	JMJD2A Tudor inh inconclusive, BAZ2B block inconclusive, G9a block inconclusive (no result: Sfp inh)
CCCS(=O)(=O)C/C(N)=N/OC(=O)c1ccccc1Cl	G9a block 40µM
Cc1ccc(S(=O)(=O)Nc2ccc(O)c(Sc3ncn[nH]3)c2)cc1	G9a block inconclusive
Cc1ccc(OCCC(=O)N2CCN(c3ccc(O)cc3)CC2)cc1	JMJD2A Tudor inh 14µM, Sfp inh 56µM, G9a block 11µM
NS(=O)(=O)c1ccc(CCNCc2ccccc2OCc2ccc(F)cc2)cc1	none
CN(C(=O)c1cccs1)c1ccc(OCC(=O)N2CCC(C(N)=O)CC2)cc1	none
C=CCOC(=O)C1=C(C)NC(C)=C(C(=O)OCC=C)C1c1ccco1	BAZ2B block inconclusive, G9a block inconclusive
CC(C)c1ccc(NS(=O)(=O)c2ccc3nc(-c4ccccc4)[nH]c3c2)cc1	none (no result: PLK1 PBD inh, Sfp inh)
NNC(=S)NC1CCCCCCCCCCC1	JMJD2A Tudor inh inconclusive, BAZ2B block 31.6µM (no result: G9a block)
O=[N+]([O-])c1cccc(/C=N/n2c(COc3ccccc3)n[nH]c2=S)c1	JMJD2A Tudor inh 56.2µM, PLK1 PBD inh inconclusive, Sfp inh 56.2µM, BAZ2B block inconclusive
CCC(=O)OC1=CN(Cc2ccccc2)S(=O)(=O)c2ccccc21	none (no result: PLK1 PBD inh, Sfp inh)
CCCCCNc1nc2sc3c(c2c(=O)n1-c1cccc(Cl)c1)CCN(C)C3	G9a block 50µM
